In ChEMBL document CHEMBL3988442, “University of Dundee, Small-Polar-MMV Screening Library” (2021) one finds Percent Effect data, which are given here for 19 compounds.

In the test the target is AMP-activated protein kinase, AMPK (Homo sapiens) (UniProt P54646+O43741+P54619+Q9UGJ0+Q9Y478+Q13131+Q9UGI9). Nature of the test: AMP-dependent Kinase enzyme assay. An in vitro enzyme assay that detects ADP turnover that is directly proportional to AMPK activity. This uses naive AMPK that is activated during the assay with MK-8722. Set-up: scale not given: direction of the effect not stated beside the values. The test is classed as functional. To be noted: 30 µM.
Consider `O=S(=O)(c1ccccc1N1CC(n2cccn2)C1)C(F)(F)F`, for which the Percent Effect amounted to 16%. With `Cc1cc2ccccc2n1CCC(=O)N1CCCC(O)(CN(C)C)CC1` (centres undefined) the figure was 0.58%. Take `c1csc(-c2noc(C3CNC3)n2)c1`: the Percent Effect amounted to 8.02%. With `COc1cc(CNC(=O)COC2CCCCC2)ccc1O` the figure was -0.805%; with `COCCC(=O)N1CCCC(CCC(=O)NCc2cccc(OC)c2)C1` (centres undefined), 14.2%. With `COCc1c(Cl)cccc1NC(=O)CNC(=O)C(C)(C)C` the figure was -4.63%; with `COC(=O)NCC(=O)N1CCCn2nc(CN3CC[C@H](F)C3)cc2C1`, 5.46%; with `Cc1nc(CNCC2CNc3ccnn3C2)cs1` (centres undefined), -8.22%. For `O=C(c1nc(=O)[nH]c2ccccc12)N1CCCC(CC2CC2)(C(=O)O)C1` (centres undefined) the value was -0.821%.

`Cc1cc(NCCc2nc(C)cs2)nc(-c2cccnc2)n1`: the Percent Effect is 5.81%. With `Cc1ccc(CNCc2nccn2C)c(OC(C)(C)C)c1` the figure was -4.8%. With `Cn1cnnc1C1CCCN(c2nc3ccccc3o2)C1` (centres undefined) the figure was -1.42%; with `COC(=O)C1CN(Cc2ccn(-c3ccc(F)cc3)n2)CCO1` (centres undefined), -6.99%; with `CC(C)(C)CN(CCO)C(=O)Nc1cccc(N2CCNC2=O)c1`, 2.19%. With `Cc1nc(C2CCCN2CCOCC2CC2)no1` (centres undefined) the figure was -0.854%; with `CN(C)c1nc(CNC(=O)Nc2cccc([S+](C)[O-])c2)cs1` (centres undefined), 5.35%. As for `Cc1nc(COC(=O)c2cccc3c2OCCO3)no1`, the Percent Effect is -12.1%. Consider `CCC(C)C(=O)Nc1ccc(CCN2CCOCC2)cc1` (centres undefined), for which the Percent Effect amounted to 11.3%.

For the compound `Cc1ccc(N2CCC(CCN3CCCC3=O)CC2)nn1`, the Percent Effect was -7.57%.
